# Source: PubChem BioAssay (NCATS)
# Records with an inconclusive call do not appear. Unmarked numbers belong to inactive results. Active and inactive are the calls of the source. Calls follow the shape of the dose curve; as a rule, active = well fitted activation curve with a large enough effect; inconclusive = small, poorly fitted or top-dose-only effect; inactive = no such curve, though single readings can be large or run the other way.
# Target: Cellular tumor antigen p53 (Homo sapiens) (UniProt P04637)
# Sequence (P04637 whole entry, looked up): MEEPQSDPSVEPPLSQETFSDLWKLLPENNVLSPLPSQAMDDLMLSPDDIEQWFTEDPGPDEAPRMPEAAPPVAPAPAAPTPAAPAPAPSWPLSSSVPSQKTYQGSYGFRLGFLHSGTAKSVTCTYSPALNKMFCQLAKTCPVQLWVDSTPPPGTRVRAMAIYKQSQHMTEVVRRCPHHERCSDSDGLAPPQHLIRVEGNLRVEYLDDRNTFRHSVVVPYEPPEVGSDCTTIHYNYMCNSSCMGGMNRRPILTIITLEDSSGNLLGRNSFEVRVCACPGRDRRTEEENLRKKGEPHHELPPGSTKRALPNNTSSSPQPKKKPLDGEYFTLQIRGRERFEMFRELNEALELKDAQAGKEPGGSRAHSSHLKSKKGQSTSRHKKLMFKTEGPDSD
# Assay: Primary qHTS for small molecule compounds that upregulate eGFP-tagged delta133p53alpha (in N-terminal) cells. (AID 2060322); also: nearly all actives have a fitted effect of over 75% in size;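 as to activation: series mostly up to about 56 µM; 0% = DMSO vehicle and 100% = reference activator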
# Conditions: NCI-H358 eGFP-delta133p53alpha fluorescence, 24 h; activation: hits give high values
# Procedure, shortened: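 NCI-H358 cells pre-induced 24 h with 10 ng/ml doxycycline to express N-terminal eGFP-delta133p53alpha, then dosed 24 h at 37C without doxycycline; fixed, Hoechst-stained, GFP intensity by laser scanning cytometry, normalized to DMSO (0%) and 57.5 uM 5-azacytidine (100%).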
# Potency is read from the fitted curve at half-maximal effect.
Structure (SMILES),activation [%],Potency
CCC(=C(c1ccc(O)cc1)c1ccc(OCCNC)cc1)c1ccccc1,62.8,–
C=C[C@@]1(C)CC(=O)[C@]2(O)[C@@]3(C)[C@@H](O)CCC(C)(C)[C@@H]3[C@H](O)[C@H](OC(C)=O)[C@@]2(C)O1,-2.51,–
C#C[C@]1(O)CC[C@@H]2[C@@H]3CCC4=CC(=O)CC[C@@H]4[C@H]3CC[C@@]21CC,25.3,–
COc1ccc(NS(=O)(=O)c2ccc(N)cc2)nn1,6.69,–
CO[C@H]1C[C@@H]2CC[C@@H](C)[C@@](O)(O2)C(=O)C(=O)N2CCCC[C@@H]2C(=O)O[C@H]([C@H](C)C[C@@H]2CC[C@H](OCCO)[C@H](OC)C2)CC(=O)[C@H](C)C=C(C)[C@@H](O)[C@@H](OC)C(=O)[C@H](C)C[C@H](C)C=CC=CC=C1C,24.4,–
Cn1c(=O)c2c(ncn2CC(=O)O)n(C)c1=O,1.69,–
OCCOCCN1CCN(C(c2ccccc2)c2ccc(Cl)cc2)CC1 (stereo not drawn),8.47,–
CCc1cc(Cl)c(OC)c(C(=O)NC[C@@H]2CCCN2CC)c1O,13.4,–
CN(C)CCOc1ccc(C(=C(CCCl)c2ccccc2)c2ccccc2)cc1,17.8,–
CCCCCCCCNC(C)C(O)c1ccc(SC(C)C)cc1 (stereo not drawn),–,21.9 µM (active)
c1ccc2occc2c1,-5.08,–
CCOc1cc(OCC)c(C(=O)CCC(=O)O)cc1OCC,-15.3,–
O=C1c2c(O)cccc2[C@@H]([C@@H]2O[C@H](CO)[C@@H](O)[C@H](O)[C@H]2O)c2cc(CO)cc(O)c21,-15.3,–
